About 83,000 compounds went through this panel and 20% of them were active in at least one assay; those are over-represented in the sample as a whole.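 Method: cells in 96-well plates; compound added at one concentration; 48 h incubation; percent growth measured; values under 10 scored active.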 Unmarked numbers belong to inactive results. Activity calls are given as the source filed them.
These compounds were tested on SK-MEL-28 melanoma (assay: NCI-60 one-dose screen, 48 h (100 = growth as untreated, 0 = no growth, -100 = all killed)). Conditions: 10 µM unless noted.
For `Cn1[nH]cc(/C=N/C(N)=O)c1=O`, the growth was 115%.
With `Nc1ccc2c(c1)/C(=N/O)c1cc([N+](=O)[O-])ccc1-2` the growth was 102%.
In the case of `CC(=O)n1c2ccccc2c2ccccc21`, the growth is reported as 107%.
With `Fc1ccc(-c2nnc(/C=C/c3cn(-c4ccccc4)nc3-c3ccccc3)o2)cc1` the growth was 98.9%.
With `COc1cc(/C=C/C(=O)c2ccc(F)cc2)ccc1OCCCCCOc1cc2c(cc1OC)C(=O)N1CCCC1C=N2` (stereo unspecified) the growth was -48% (active).
`O=C(Nc1nc(-c2ccccc2)cs1)c1cc(O)c(O)c(O)c1` was tested, and the growth was 76.8%.
`O=C1/C(=C/c2ccc3cccc(Cl)c3n2)SC(=S)N1CCc1ccc(O)cc1` gave a growth of 108%.
`Nc1ncc(-c2cnn(C3CCNCC3)c2)cc1-c1nc2cc(Cl)ccc2o1` was tested, and the growth was -100% (active).
`O=C(NCCc1ccccc1)C1CCC(=O)N1Cc1ccc(Br)cc1` (stereo unspecified) gave a growth of 99.7%.
In the case of `Cn1c(=O)c2c(nc(Br)n2CCC(=O)Nc2ccc(F)cc2)n(C)c1=O`, the growth is reported as 112%.
`Cc1cc(C(C)(C)C)cc(C)c1CC1=NCCN1` gave a growth of 116%.
Work on `CCCCC1Nc2nc(SC)n(C)c(=O)c2CN(Cc2ccccc2)C1=O` (stereo unspecified) yielded a growth of 122%.
Work on `Cc1c(C)c(N2C(=O)C=CC2=O)c(C)c(C)c1N1C(=O)C=CC1=O` yielded a growth of 81.6%.
Compound `Cc1c(NCc2nnc3n(Cc4ccccc4)c(=O)c4c5c(sc4n23)CCCC5)c(=O)n(-c2ccccc2)n1C` has a growth of 103%.
Compound `N#CCNc1ccccc1N` has a growth of 110%.
In the case of `COc1cc(C(=O)/C=C/c2cccnc2Nc2ccccc2)cc(OC)c1OC`, the growth is reported as -97.5% (active).
